# Compound activity (PubChem)
# A selection: hits, their analogues and other compounds. The true share with any hit is near 1.1%.
# HTR5A inv ag = HTR5A inverse agonism, opioid heterodimer counter-screen. P47898. HTR5A cell line, luminescence. inhibition, % at 9.3 µM. 340,000 tested, 0.083% active. AID 504634; in the data active = inhibition mostly above about 23%, no sharp cut-off; inactive = mostly below about 18%;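 also: 0% = cells with DMSO and 100% = no-cell wells with DMSO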
# Target sequence (P47898 whole entry, looked up): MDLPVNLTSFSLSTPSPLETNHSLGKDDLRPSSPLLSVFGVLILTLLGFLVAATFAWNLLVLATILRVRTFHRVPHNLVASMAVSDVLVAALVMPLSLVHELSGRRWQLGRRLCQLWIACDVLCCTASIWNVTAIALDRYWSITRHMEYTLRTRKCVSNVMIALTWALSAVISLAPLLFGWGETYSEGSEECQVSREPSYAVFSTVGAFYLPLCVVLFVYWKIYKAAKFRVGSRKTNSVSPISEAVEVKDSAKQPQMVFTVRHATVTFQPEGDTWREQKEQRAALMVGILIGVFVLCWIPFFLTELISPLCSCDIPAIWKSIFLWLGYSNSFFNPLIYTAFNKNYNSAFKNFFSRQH
# OPRM1-OPRD1 inv = inverse agonists of human mu-delta opioid receptor heterodimerization; inhibition, % at 9.3 µM; cell-based MOR-DOR heterodimer luminescence, inverse agonism; P35372+P41143; 340,000 tested, 0.21% active; in the data active = inhibition above about 22%, passing the limit was not always enough;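 also: 0% = cells with DMSO and 100% = wells without cells with DMSO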
# HTR5A ag = activates human HTR5A in OPRM1-OPRD1 agonist counter-screen | activation, % at 9.3 µM | P47898 | 340,000 tested, 0.61% active | HTR5A agonist assay, luminescence, cell-based | AID 504692; in the data active = activation mostly above about 9.5%, no sharp cut-off; inactive = mostly below about 7.6%;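 also: 0% = cells with vehicle only and 100% = reference agonist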
# MOR-DOR ag = OPRM1-OPRD1 heterodimerization agonism. activation, % at 9.3 µM. P35372+P41143. cells, luminescence. AID 504326. 340,000 tested, 0.3% active;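 also: 0% = vehicle-treated cells and 100% = reference agonist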
# MOR-DOR ag conf = OPRM1-OPRD1 heterodimer agonism, confirmation; shares compounds with MOR-DOR ag; cells, MOR-DOR heterodimerization, luminescence complementation; activation, % at 9.3 µM; 830 tested, 45% active; AID 504904;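 also: 0% = vehicle-treated cells and 100% = reference agonist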
# HTR5A ag ctr2 = counter-screen for OPRM1-OPRD1 agonists: human HTR5A agonism; shares compounds with MOR-DOR ag; HTR5A agonist counterscreen, cell luminescence; activation, % at 9.3 µM; 830 tested, 8% active; in the data active = activation above about 17%;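 also: 0% = vehicle-treated cells and 100% = reference agonist response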
# Numbers without * were called inactive; i = inactive; x = not tested or not shown. Rule as the data show it, unless noted: active = activation above about 18%; inactive = the rest.
SMILES,HTR5A inv ag,OPRM1-OPRD1 inv,HTR5A ag,MOR-DOR ag,MOR-DOR ag conf,HTR5A ag ctr2
Cc1ccc(NC(=O)Cn2c(O)c(N=NC(N)=S)c3ccccc32)cc1,-32,-91,8,20*,9,6
CC(=O)Nc1c(Br)cc2c(c1Br)Cc1cc(Br)ccc1-2,3,-176,-1,34*,19*,6
Cc1ccccc1C(=O)NNC(=O)CCCCC(=O)NNC(=O)c1ccccc1C,28,5,0,-1,x,x
Cc1onc(-c2ccc(Cl)cc2)c1-c1ccnc(SCC(=O)Nc2ccc(C(C)C)cc2)n1,-6,-294,2,56*,0,-3
CCOC(=O)C1(CC2CC2)CCN(Cc2ccc3cccc(F)c3n2)CC1,-14,-121,5,24*,28*,0
CCSc1nnc(NC(=O)c2cc(-c3ccccc3O)n[nH]2)s1,-15,-171,1,32*,10,1
CN(C)C(CNC(=O)c1ccc2ccccc2n1)c1ccccc1 (stereo not given),-8,-437,3,58*,-2,0
Cc1cc(/C=C2/C(=O)NN(c3ccccc3)C2=O)c(C)n1-c1ccc(O)cc1,9,-314,-3,61*,50*,-5
O=C(Nc1ccc2c(c1)CCC2)c1cnn2c1NC(c1ccco1)CC2C(F)(F)F (stereo not given),10,-104,3,23*,7,2
COc1ccc(-n2cc(CNCc3cccnc3)c(-c3cccc(F)c3)n2)cc1,-4,-279,1,55*,404*,2
COc1cc(C(=O)N[C@H](C(=O)Nc2nnc(C3CC3)s2)C(C)C)cc(OC)c1OC,-1,-6,0,1,x,x
COC(=O)C1=C(C)N(CCCC(=O)O)C(=O)NC1c1ccccc1OS(=O)(=O)c1ccc([N+](=O)[O-])cc1 (stereo not given),0,-300,0,51*,46*,2
CCOC(=O)c1sc(NC(=O)c2cc(-c3ccccc3C)nc3ccccc23)c(C#N)c1C,-4,4,2,-1,x,x
O=C(CCSCCC(=O)Nc1c(F)c(F)c(F)c(F)c1F)Nc1c(F)c(F)c(F)c(F)c1F,-10,11,2,-2,x,x
COc1ccccc1OCCNC(=O)c1ccc(C)c(S(=O)(=O)N2CCOCC2)c1,5,1,-1,0,x,x
Cc1ccc(N(C(=O)C(F)(F)F)C(C(=O)NC2CCCCC2)c2cccs2)cc1 (stereo not given),-10,-105,12,18*,-1,-1
c1ccc(CN2CCN(C(c3ccccc3)c3ccccc3)CC2)cc1,-15,-131,-3,26*,19*,-4
COc1ccc2c(Cl)c(-c3nnc(SCC(=O)c4ccccc4)n3C)sc2c1,-19,i,1,325*,372*,3
CC(=O)Nc1ccc(SCC(=O)Nc2ccc(Cl)cn2)cc1,-6,4,0,-1,x,x
COc1ccccc1OCC(=O)NCCS(=O)(=O)N1CCN(c2ccccc2)CC1,7,-6,-2,1,x,x
CSc1ccccc1NC(=O)Nc1ccc(Cl)cc1,-17,-147,9,26*,14,3
Cc1cc(Cl)ccc1OCC(=O)N[C@@H](Cc1ccccc1)c1nc2ccccc2[nH]1,-25,-128,6,24*,44*,2
CCCCn1c(=N)n(CC(O)COc2ccc(C)cc2)c2ccccc21 (stereo not given),-2,-25,1,5,x,x
Cc1ccc(NC(=O)CNC(=O)c2sc3ccccc3c2Cl)nc1,-4,-135,2,26*,0,-1
Cc1cccc(C(=O)NNC(=O)c2cc3cc4ccccc4nc3s2)c1,-5,-94,2,22*,5,16
SMILES,HTR5A inv ag,OPRM1-OPRD1 inv,HTR5A ag,MOR-DOR ag,MOR-DOR ag conf,HTR5A ag ctr2
CNC[C@H](Cc1ccccc1)NC[C@@H](Cc1cccc2ccccc12)NCCc1ccc(C)cc1,-11,-167,1,30*,4,-1
Cc1ccc(Nc2cc(C)nc3c(C)cccc23)cc1,3,-136,-1,29*,15,-1
Cc1ccc(NC(=O)Nc2cc(Cl)ccc2C2COC(=O)C2=N)cc1 (stereo not given),-4,-119,1,23*,5,39*
COc1ccccc1-n1ccnc1SCC(=O)NCc1ccco1,-1,3,0,-1,x,x
Cc1c(C(=O)Nc2c(N)nc(SCC(=O)NCC3CCCO3)[nH]c2=O)cccc1[N+](=O)[O-] (stereo not given),-21,8,3,-2,x,x
CC(C)(C)NC(=O)C(c1ccc(O)cc1)N(C(=O)CCC(=O)Nc1ccccn1)c1ccc(F)cc1 (stereo not given),10,10,-1,-2,x,x
O=C(Oc1ccc(-c2nnco2)cc1)c1ccco1,7,10,-3,-2,x,x
Cc1ccc2c(c1C)-c1c(ccc(C)c1C)C(=O)C2=O,-12,-93,3,21*,21*,6
Cc1ccc(S(=O)(=O)/N=C(\Nc2cc(C)on2)c2ccc(Cl)cc2)cc1,1,14,-1,-3,x,x
O=C(Oc1ccc2c(c1)OCO2)c1cc2c(s1)CCC2,-1,-117,15,22*,0,1
Cc1nc2ccccc2c(=O)n1CCN1CCOCC1,8,14,1,-3,x,x
O=C(NCC1(O)CCCCC1)C1CCC(=O)N(CCc2ccccc2)C1 (stereo not given),-14,26,6,-5,x,x
Cc1cc(C(=O)c2ccccc2)cc(C)c1O,16,14,-4,-3,x,x
CCOc1ccc(C2C(C#N)=C(N)N(c3sc4c(c3C#N)CCCC4)C3=C2C(=O)CCC3)cc1 (stereo not given),-6,-483,2,79*,4,3
CCC(NS(=O)(=O)c1cccs1)c1ccc(C)cc1 (stereo not given),2,4,-1,-1,x,x
CCOc1ccc(OCCC(=O)N(CC)CC(=O)Nc2c(F)cccc2F)cc1,-26,12,8,-3,x,x
CN1CCN(c2ccc(NC(=O)c3ccc(-c4cccc([N+](=O)[O-])c4)o3)cc2)CC1,9,i,-4,100*,93*,5
Cc1nc(Cc2nnc(SC(C)C(=O)N3c4ccccc4NC(=O)C3(C)C)o2)cs1 (stereo not given),20,8,-8,-2,x,x
COc1cc(Br)cc(/C=N/NC(=O)Cc2ccc(C(F)(F)F)cc2[N+](=O)[O-])c1O,-36,-96,4,18*,42*,2
